According to PubChem BioAssay AID1159580 (chemical genetic matrix, 2015):
About 2,000 (36%) of roughly 5,500 compounds were called active. Another 18% or so got no clear call; they are omitted. Rule as the data show it: active = normalized growth mostly below about 0.91 (no sharp cut-off); inconclusive = no clear call, values can overlap the other calls; inactive = mostly above about 0.92. The list shows a part of the results.

Experiment: chemical genetic growth profiling, strain panel (AID 1159580);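 also: tested at 20 µM; growth read once vehicle control cultures reached saturation at 30 °C; 1 = growth at the plate median or of vehicle wells; lower values mean less growth of the strain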
Settings: growth OD

Measured: normalized growth

NC[C@H]1O[C@H](O[C@H]2C(O[C@@H]3O[C@H](CO)[C@@H](O)[C@H]3O)[C@@H](O)[C@H](N)C[C@@H]2N)[C@H](N)[C@@H](O)[C@@H]1O (some centres not stated)
inactive: S. cerevisiae deletion strains, locus YJR075W, strain HOC1, stronger effect = lower value 0.987 | S. cerevisiae deletion strains, locus YKL009W, strain mrt4, stronger effect = lower value 0.995 | S. cerevisiae deletion strains, locus YKL068W, stronger effect = lower value 0.99 | S. cerevisiae deletion strains, locus YKL085W, strain MDH1 (second series), stronger effect = lower value 1 | S. cerevisiae deletion strains, locus YKL085W, strain MDH1, stronger effect = lower value 1 | S. cerevisiae deletion strains, locus YKL160W, strain elf1, stronger effect = lower value 1.01 | S. cerevisiae deletion strains, locus YKL190W, strain CNB1, stronger effect = lower value 1.02 | S. cerevisiae deletion strains, locus YKR001C, strain vps1, stronger effect = lower value 0.976 | S. cerevisiae deletion strains, locus YKR026C, strain gcn3, stronger effect = lower value 0.982 | S. cerevisiae deletion strains, locus YKR091W, strain srl3, stronger effect = lower value 0.993 | S. cerevisiae deletion strains, locus YLL001W, strain dnm1, stronger effect = lower value 1 | S. cerevisiae deletion strains, locus YLL026W, stronger effect = lower value 0.984 | S. cerevisiae deletion strains, locus YLL041C, strain sdh2, stronger effect = lower value 0.995 | S. cerevisiae deletion strains, locus YLR027C, strain aat2, stronger effect = lower value 1 | S. cerevisiae deletion strains, locus YLR039C, strain RIC1, stronger effect = lower value 0.989 | S. cerevisiae deletion strains, locus YLR058C, strain SHM2, stronger effect = lower value 0.99 | S. cerevisiae deletion strains, locus YLR102C, strain apc9, stronger effect = lower value 0.999 | S. cerevisiae deletion strains, locus YLR113W, strain HOG1, stronger effect = lower value 1.03 | S. cerevisiae deletion strains, locus YLR221C, strain rsa3, stronger effect = lower value 1 | S. cerevisiae deletion strains, locus YLR258W, strain gsy2, stronger effect = lower value 0.995 | S. cerevisiae deletion strains, locus YLR262C, strain YPT6 (second series), stronger effect = lower value 1.01 | S. cerevisiae deletion strains, locus YLR262C, strain YPT6, stronger effect = lower value 0.997 | S. cerevisiae deletion strains, locus YLR268W, strain sec22, stronger effect = lower value 0.955 | S. cerevisiae deletion strains, locus YLR320W, strain mms22, stronger effect = lower value 0.991 | S. cerevisiae deletion strains, locus YLR330W, strain CHS5, stronger effect = lower value 0.997 | S. cerevisiae deletion strains, locus YLR342W, strain FKS1 (second series), stronger effect = lower value 1.03 | S. cerevisiae deletion strains, locus YLR342W, strain FKS1, stronger effect = lower value 1 | S. cerevisiae deletion strains, locus YLR357W, strain rsc2, stronger effect = lower value 0.967 | S. cerevisiae deletion strains, locus YLR370C, strain arc18, stronger effect = lower value 0.998 | S. cerevisiae deletion strains, locus YLR371W, strain rom2, stronger effect = lower value 0.987 | S. cerevisiae deletion strains, locus YLR384C, strain iki3, stronger effect = lower value 0.985 | S. cerevisiae deletion strains, locus YLR418C, strain cdc73, stronger effect = lower value 0.975 | S. cerevisiae deletion strains, locus YML016C, strain PPZ1, stronger effect = lower value 0.992 | S. cerevisiae deletion strains, locus YML032C, strain rad52, stronger effect = lower value 0.979 | S. cerevisiae deletion strains, locus YML120C, strain ndi1, stronger effect = lower value 1.01 | S. cerevisiae deletion strains, locus YML124C, strain tub3, stronger effect = lower value 0.993 | S. cerevisiae deletion strains, locus YMR058W, strain fet3, stronger effect = lower value 1 | S. cerevisiae deletion strains, locus YMR078C, strain ctf18, stronger effect = lower value 0.99 | S. cerevisiae deletion strains, locus YMR125W, strain sto1, stronger effect = lower value 0.963 | S. cerevisiae deletion strains, locus YMR129W, stronger effect = lower value 0.981 | S. cerevisiae deletion strains, locus YMR205C, strain PFK2, stronger effect = lower value 0.962 | S. cerevisiae deletion strains, locus YMR223W, strain ubp8, stronger effect = lower value 1.01 | S. cerevisiae deletion strains, locus YMR231W, strain pep5, stronger effect = lower value 1 | S. cerevisiae deletion strains, locus YMR263W, strain SAP30, stronger effect = lower value 0.995 | S. cerevisiae deletion strains, locus YMR307W, strain GAS1, stronger effect = lower value 0.997 | S. cerevisiae deletion strains, locus YNL067W, strain RPL9B, stronger effect = lower value 0.984 | S. cerevisiae deletion strains, locus YNL071W, strain lat1, stronger effect = lower value 1.01 | S. cerevisiae deletion strains, locus YNL128W, strain TEP1, stronger effect = lower value 0.994 | S. cerevisiae deletion strains, locus YNL153C, strain GIM3, stronger effect = lower value 0.993 | S. cerevisiae deletion strains, locus YNL183C, strain NPR1, stronger effect = lower value 0.974 | S. cerevisiae deletion strains, locus YNL209W, strain ssb2, stronger effect = lower value 1 | S. cerevisiae deletion strains, locus YNL233W, strain BNI4, stronger effect = lower value 0.981 | S. cerevisiae deletion strains, locus YNL248C, strain rpa49, stronger effect = lower value 1.01 | S. cerevisiae deletion strains, locus YNL250W, strain rad50, stronger effect = lower value 0.987 | S. cerevisiae deletion strains, locus YNL271C, strain bni1, stronger effect = lower value 0.99 | S. cerevisiae deletion strains, locus YNL298W, strain CLA4, stronger effect = lower value 0.981 | S. cerevisiae deletion strains, locus YNL307C, strain MCK1, stronger effect = lower value 0.989 | S. cerevisiae deletion strains, locus YNL322C, strain KRE1 (second series), stronger effect = lower value 0.987 | S. cerevisiae deletion strains, locus YNL322C, strain KRE1, stronger effect = lower value 1 | S. cerevisiae deletion strains, locus YNR049C, strain mso1, stronger effect = lower value 0.997 | S. cerevisiae deletion strains, locus YNR052C, strain pop2, stronger effect = lower value 0.992 | S. cerevisiae deletion strains, locus YOL006C, strain TOP1, stronger effect = lower value 0.988 | S. cerevisiae deletion strains, locus YOL012C, strain htz1 0.933 | S. cerevisiae deletion strains, locus YOL147C, strain pex11, stronger effect = lower value 0.989 | S. cerevisiae deletion strains, locus YOR001W, strain rrp6, stronger effect = lower value 1 | S. cerevisiae deletion strains, locus YOR061W, strain CKA2, stronger effect = lower value 0.997 | S. cerevisiae deletion strains, locus YOR069W, strain VPS5, stronger effect = lower value 0.988 | S. cerevisiae deletion strains, locus YOR070C, strain gyp1, stronger effect = lower value 1 | S. cerevisiae deletion strains, locus YOR080W, strain dia2, stronger effect = lower value 0.987 | S. cerevisiae deletion strains, locus YOR083W, strain WHI5, stronger effect = lower value 1.01 | S. cerevisiae deletion strains, locus YOR106W, strain vam3, stronger effect = lower value 1 | S. cerevisiae deletion strains, locus YOR136W, strain idh2, stronger effect = lower value 0.995 | S. cerevisiae deletion strains, locus YOR144C, strain elg1, stronger effect = lower value 0.985 | S. cerevisiae deletion strains, locus YOR184W, strain ser1, stronger effect = lower value 0.975 | S. cerevisiae deletion strains, locus YOR231W, strain MKK1, stronger effect = lower value 0.975 | S. cerevisiae deletion strains, locus YOR265W, strain rbl2, stronger effect = lower value 0.991 | S. cerevisiae deletion strains, locus YOR270C, strain vph1, stronger effect = lower value 1.01 | S. cerevisiae deletion strains, locus YOR290C, strain snf2, stronger effect = lower value 0.957 | S. cerevisiae deletion strains, locus YOR316C, strain cot1, stronger effect = lower value 0.994 | S. cerevisiae deletion strains, locus YPL051W, strain arl3, stronger effect = lower value 1.01 | S. cerevisiae deletion strains, locus YPL055C, strain LGE1, stronger effect = lower value 1.04 | S. cerevisiae deletion strains, locus YPL078C, strain atp4, stronger effect = lower value 1.01 | S. cerevisiae deletion strains, locus YPL106C, strain sse1, stronger effect = lower value 0.951 | S. cerevisiae deletion strains, locus YPL240C, strain hsp82, stronger effect = lower value 1.01 | S. cerevisiae deletion strains, locus YPL241C, strain CIN2, stronger effect = lower value 1 | S. cerevisiae deletion strains, locus YPL256C, strain CLN2, stronger effect = lower value 0.986 | S. cerevisiae deletion strains, locus YPR119W, strain clb2, stronger effect = lower value 1 | S. cerevisiae deletion strains, locus YPR141C, strain kar3, stronger effect = lower value 0.978 | S. cerevisiae deletion strains, locus YPR163C, strain tif3, stronger effect = lower value 0.989 | S. cerevisiae deletion strains, locus YPR167C, strain met16, stronger effect = lower value 0.991 | S. cerevisiae deletion strains, strain wtn01, stronger effect = lower value 0.956 | S. cerevisiae strains, strain wild type, stronger effect = lower value 1
